# Measurements from the supplement of paper PMC8728848.
# The full list was thinned out, with the strongest signals kept by preference.
# B1: Annexin-A1 (Mus musculus), P10107 (protein)
# chain: MAMVSEFLKQARFLENQEQEYVQAVKSYKGGPGSAVSPYPSFNVSSDVAALHKAIMVKGVDEATIIDILTKRTNAQRQQIKAAYLQENGKPLDEVLRKALTGHLEEVVLAMLKTPAQFDADELRGAMKGLGTDEDTLIEILTTRSNEQIREINRVYREELKRDLAKDITSDTSGDFRKALLALAKGDRCQDLSVNQDLADTDARALYEAGERRKGTDVNVFTTILTSRSFPHLRRVFQNYGKYSQHDMNKALDLELKGDIEKCLTTIVKCATSTPAFFAEKLYEAMKGAGTRHKALIRIMVSRSEIDMNEIKVFYQKKYGISLCQAILDETKGDYEKILVALCGGN
# Legend:
# Assay in all cases: glycan array binding signal (z-score within array); higher = stronger binding
# Details in all cases: glycan notation: IUPAC condensed, linker removed
# [1] = target: Fuc(a1-2)Gal(b1-4)Glc6S
# In short: (§1)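 Columns mapping to the same glycan were averaged after glycan names were converted to IUPAC-condensed notation. The data come from 3228 arrays in the Consortium for Functional Glycomics database, limited to those with an available protein sequence. Binding is reported as a within-array Z-score averaged across arrays of one protein sequence and across linkers.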
# [2] = target: Fuc(a1-2)[Gal(a1-3)]Gal(b1-4)GlcNAc
# In short: as §1
# [3] = target: Fuc(a1-3)[Gal3S(b1-4)]Glc
# In short: as §1
# [4] = target: Gal(b1-3)GalNAc(b1-3)Gal(b1-4)Glc
# In short: as §1
# [5] = target: Gal(b1-3)[Neu5Ac(a2-6)]GalNAc
# In short: as §1
# [6] = target: Gal3S(b1-4)Glc6S
# In short: as §1
# [7] = target: Gal3S(b1-4)GlcNAc6S
# In short: as §1
# [8] = target: Gal3S6S(b1-4)GlcNAc6S
# In short: as §1
# [9] = target: Gal4S6S(b1-4)GlcNAc
# In short: as §1
# [10] = target: Gal6S(b1-4)Glc6S
# In short: as §1
# [11] = target: GlcA(b1-6)Gal
# In short: as §1
# [12] = target: GlcNAc(b1-3)Gal(b1-3)GalNAc
# In short: as §1
# [13] = target: GlcNAc(b1-3)[GlcNAc(b1-6)]Gal(b1-4)GlcNAc
# In short: as §1
# [14] = target: GlcNAc(b1-3)[GlcNAc(b1-6)]GlcNAc
# In short: as §1
# [15] = target: GlcNAc(b1-4)Gal(b1-4)GlcNAc
# In short: as §1
# [16] = target: Man(a1-3)[Man(a1-6)]Man
# In short: as §1
# [17] = target: Man(a1-3)[Man(a1-6)]Man(a1-6)[Man(a1-3)]Man(b1-4)GlcNAc(b1-4)GlcNAc
# In short: as §1
# [18] = target: Neu5Ac(a2-3)Gal(b1-3)GalNAc
# In short: as §1
# [19] = target: Neu5Ac(a2-3)Gal6S(b1-4)GlcNAc
# In short: as §1
# [20] = target: Neu5Gc(a2-3)Gal(b1-4)[Fuc(a1-4)]GlcNAc
# In short: as §1
binder,measurement,setting,value
B1,glycan array binding signal (z-score),[1],1.79
same,glycan array binding signal (z-score),[2],-0.684
same,glycan array binding signal (z-score),[3],-0.177
same,glycan array binding signal (z-score),[4],-0.151
same,glycan array binding signal (z-score),[5],-0.343
same,glycan array binding signal (z-score),[6],3.21
same,glycan array binding signal (z-score),[7],1.83
same,glycan array binding signal (z-score),[8],7.38
same,glycan array binding signal (z-score),[9],1.13
same,glycan array binding signal (z-score),[10],3.55
same,glycan array binding signal (z-score),[11],0.482
same,glycan array binding signal (z-score),[12],-0.049
same,glycan array binding signal (z-score),[13],-0.758
same,glycan array binding signal (z-score),[14],-0.452
same,glycan array binding signal (z-score),[15],-0.318
same,glycan array binding signal (z-score),[16],-0.165
same,glycan array binding signal (z-score),[17],-0.176
same,glycan array binding signal (z-score),[18],-0.573
same,glycan array binding signal (z-score),[19],-0.076
same,glycan array binding signal (z-score),[20],-0.436
